These compounds were tested on UCD52 (cells of a triple-negative basal-like breast cancer xenograft) (assay: cell viability of combination (% of vehicle); higher = less cytotoxic). Conditions: 1 µM; 72 h; partner dose: 10 nM.
Method: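 PDX cells were treated for 72 h with each drug at 1 µM plus carfilzomib (10 nM; 100 nM for WHIM2). Luciferase viability is expressed as percent of vehicle.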

First: CNCCC(Oc1cccc2ccccc12)c1cccs1.Cl (stereo not given) [Duloxetine HCl] + CC(C)C[C@H](NC(=O)[C@H](CCc1ccccc1)NC(=O)CN1CCOCC1)C(=O)N[C@@H](Cc1ccccc1)C(=O)N[C@@H](CC(C)C)C(=O)[C@@]1(C)CO1 [Carfilzomib]
Second: CC(C)N=c1cc2n(-c3ccc(Cl)cc3)c3ccccc3nc-2cc1Nc1ccc(Cl)cc1 [Clofazimine] + CC(C)C[C@H](NC(=O)[C@H](CCc1ccccc1)NC(=O)CN1CCOCC1)C(=O)N[C@@H](Cc1ccccc1)C(=O)N[C@@H](CC(C)C)C(=O)[C@@]1(C)CO1 [Carfilzomib]
The “cell viability of combination” value of the first is lower: 62.4 for the first, 62.7 for the second.

Compared with COC(=O)C12CCC(C)(C)CC1C1C(=O)C=C3C4(C)C=C(C#N)C(=O)C(C)(C)C4CCC3(C)C1(C)CC2 (stereo not given) [Bardoxolone methyl] + CC(C)C[C@H](NC(=O)[C@H](CCc1ccccc1)NC(=O)CN1CCOCC1)C(=O)N[C@@H](Cc1ccccc1)C(=O)N[C@@H](CC(C)C)C(=O)[C@@]1(C)CO1 [Carfilzomib], COc1cc(C(=O)O)ccc1NC(=O)C1NC(CC(C)(C)C)C(C#N)(c2ccc(Cl)cc2F)C1c1cccc(Cl)c1F (stereo not given) + CC(C)C[C@H](NC(=O)[C@H](CCc1ccccc1)NC(=O)CN1CCOCC1)C(=O)N[C@@H](Cc1ccccc1)C(=O)N[C@@H](CC(C)C)C(=O)[C@@]1(C)CO1 [Carfilzomib] is higher in “cell viability of combination” value: 28.1 for the first, 62.7 for the second.

O=C(c1ccc(F)c(F)c1Nc1ccc(I)cc1F)N1CC(O)(C2CCCCN2)C1 (stereo not given) [Cobimetinib] + CC(C)C[C@H](NC(=O)[C@H](CCc1ccccc1)NC(=O)CN1CCOCC1)C(=O)N[C@@H](Cc1ccccc1)C(=O)N[C@@H](CC(C)C)C(=O)[C@@]1(C)CO1 [Carfilzomib] was tested, and the “cell viability of combination” value was 44.7.
